Each structure is given as a SMILES string. For some of these results: Results with a measured potency or affinity are listed apart.

Holding throughout (parameters): scale not given: direction of the effect not stated beside the values
The target of assay [1] is Protein translocase subunit SecA (Escherichia coli (strain K12)) (UniProt P10408). Briefly: Assay to Identify E. coli SecA ATPase Inhibitors. It is filed as functional. Conditions: 30 µM.
In assay [2] the target is T1, Ubiquitin-activating enzyme e1, putative (Leishmania donovani (strain BPK282A1)) (UniProt E9BSI1).
T1 sequence (whole entry): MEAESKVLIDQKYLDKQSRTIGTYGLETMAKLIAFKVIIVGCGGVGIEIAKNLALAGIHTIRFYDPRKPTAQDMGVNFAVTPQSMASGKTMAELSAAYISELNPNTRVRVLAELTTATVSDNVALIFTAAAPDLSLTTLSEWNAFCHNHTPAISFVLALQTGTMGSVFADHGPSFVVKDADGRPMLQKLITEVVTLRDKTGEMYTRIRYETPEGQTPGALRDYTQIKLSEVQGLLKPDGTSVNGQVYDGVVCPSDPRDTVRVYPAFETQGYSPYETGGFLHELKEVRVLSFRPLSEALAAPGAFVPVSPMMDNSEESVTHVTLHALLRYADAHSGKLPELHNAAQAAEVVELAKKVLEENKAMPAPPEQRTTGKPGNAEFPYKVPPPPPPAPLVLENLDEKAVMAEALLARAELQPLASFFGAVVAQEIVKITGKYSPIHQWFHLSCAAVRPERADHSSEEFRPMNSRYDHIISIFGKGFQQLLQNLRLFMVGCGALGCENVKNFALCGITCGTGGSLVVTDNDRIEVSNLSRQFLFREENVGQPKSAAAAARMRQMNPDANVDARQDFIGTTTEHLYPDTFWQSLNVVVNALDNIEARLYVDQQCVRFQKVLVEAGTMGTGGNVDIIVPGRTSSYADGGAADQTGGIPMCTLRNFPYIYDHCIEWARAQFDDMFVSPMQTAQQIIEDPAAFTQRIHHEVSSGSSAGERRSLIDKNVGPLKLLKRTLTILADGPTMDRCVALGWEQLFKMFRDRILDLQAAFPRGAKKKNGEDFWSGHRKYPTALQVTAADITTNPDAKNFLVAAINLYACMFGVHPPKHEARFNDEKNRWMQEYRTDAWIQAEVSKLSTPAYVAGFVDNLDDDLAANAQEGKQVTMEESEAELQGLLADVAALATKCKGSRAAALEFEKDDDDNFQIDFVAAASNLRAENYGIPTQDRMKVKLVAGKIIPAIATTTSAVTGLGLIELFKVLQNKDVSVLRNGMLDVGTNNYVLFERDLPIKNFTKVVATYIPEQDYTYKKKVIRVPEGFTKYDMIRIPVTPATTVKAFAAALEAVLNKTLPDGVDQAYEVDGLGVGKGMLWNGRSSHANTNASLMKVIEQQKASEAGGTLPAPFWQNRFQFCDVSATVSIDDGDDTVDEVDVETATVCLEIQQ
Briefly: Leishmania donovani Ubiquitin Activating Enzyme (LdE1). It is filed as functional. Conditions: 30 µM.

Assay [3] deals with AMP-activated protein kinase, AMPK (Homo sapiens) (UniProt P54646+O43741+P54619+Q9UGJ0+Q9Y478+Q13131+Q9UGI9). Briefly: AMP-dependent Kinase enzyme assay. An in vitro enzyme assay that detects ADP turnover that is directly proportional to AMPK activity. This uses naive AMPK that is activated during the assay with MK-8722. The assay is classed as functional. To be noted: 30 µM.

The target of assay [4] is Sialic acid-binding Ig-like lectin 9 (Homo sapiens) (UniProt Q9Y336). The assay is described as follows: Hs-Siglec9 ALPHAscreen SOP 20170721. To be noted: 10 µM. For orientation: Bead proximity is the source of the signal in Alpha formats.
Sequence of Sialic acid-binding Ig-like lectin 9 (Homo sapiens) (Q9Y336 whole entry): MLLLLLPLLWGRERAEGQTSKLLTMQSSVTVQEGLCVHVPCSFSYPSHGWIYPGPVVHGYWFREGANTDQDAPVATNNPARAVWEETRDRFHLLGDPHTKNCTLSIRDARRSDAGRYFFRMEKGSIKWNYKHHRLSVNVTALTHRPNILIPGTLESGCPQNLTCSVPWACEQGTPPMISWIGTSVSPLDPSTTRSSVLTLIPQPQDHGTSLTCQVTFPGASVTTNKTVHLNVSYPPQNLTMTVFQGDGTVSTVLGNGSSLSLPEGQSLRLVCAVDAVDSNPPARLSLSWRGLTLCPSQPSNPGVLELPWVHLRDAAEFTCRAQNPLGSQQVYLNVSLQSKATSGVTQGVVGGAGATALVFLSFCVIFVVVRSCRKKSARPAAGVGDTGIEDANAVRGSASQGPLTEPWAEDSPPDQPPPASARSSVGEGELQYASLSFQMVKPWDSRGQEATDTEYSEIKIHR
A further assay concerns Trypanosoma cruzi. Briefly: Trypanosoma cruzi phosphomannomutase and mannose-1-phosphate guanylyltransferase assay. The assay is classed as functional. Conditions: 10 µM.
Assay [5] concerns the target T2, Arginase-2, mitochondrial (Homo sapiens) (UniProt P78540).
T2 sequence (whole entry): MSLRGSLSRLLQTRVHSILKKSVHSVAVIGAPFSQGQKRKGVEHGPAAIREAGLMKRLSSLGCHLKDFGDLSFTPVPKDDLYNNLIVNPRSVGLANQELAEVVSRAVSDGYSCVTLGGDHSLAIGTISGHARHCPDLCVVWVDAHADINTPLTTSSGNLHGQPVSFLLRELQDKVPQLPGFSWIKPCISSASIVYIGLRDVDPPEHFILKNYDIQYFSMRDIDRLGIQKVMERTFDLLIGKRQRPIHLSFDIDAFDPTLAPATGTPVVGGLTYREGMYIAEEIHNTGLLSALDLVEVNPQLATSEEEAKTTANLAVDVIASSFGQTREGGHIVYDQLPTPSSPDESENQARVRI
Briefly: in vitro enzyme assay to detect the production of urea directly proportional to the activity of Arginase II. Note: in the data most compounds retested in dose-response had high values. The assay is classed as functional. Conditions: 33.3 µM.

For assay [6], the target named is T3, Proteasome subunit beta (Trypanosoma cruzi) (UniProt O96673).
T3 sequence (whole entry): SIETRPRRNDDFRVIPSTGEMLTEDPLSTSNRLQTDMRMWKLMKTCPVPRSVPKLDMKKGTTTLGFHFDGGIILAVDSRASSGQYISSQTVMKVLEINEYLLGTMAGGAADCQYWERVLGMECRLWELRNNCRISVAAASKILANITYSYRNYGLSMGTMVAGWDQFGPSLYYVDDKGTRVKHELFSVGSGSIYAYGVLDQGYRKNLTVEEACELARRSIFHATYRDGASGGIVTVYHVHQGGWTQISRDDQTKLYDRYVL
The assay is described as follows: Trypanosoma cruzi proteasome chymotrypsin-like activity (TcProtChymo) assay. Note: in the data most compounds retested in dose-response had high values. The assay is classed as functional. Conditions: 9.37 µM.

The species named for a further assay is Homo sapiens. Briefly: To identify inhibition of the IFN signalling (Jak-Stat) pathway via expression of an eGFP reporter gene under the control of an IFN-stimulated response element (ISRE) containing MxA promoter. The assay is classed as functional. To be noted: 30 µM.
Assay [7] addresses T4, Tyrosyl-tRNA synthetase, putative (Trypanosoma cruzi (strain CL Brener)) (UniProt Q4DSP6).
T4 sequence (whole entry): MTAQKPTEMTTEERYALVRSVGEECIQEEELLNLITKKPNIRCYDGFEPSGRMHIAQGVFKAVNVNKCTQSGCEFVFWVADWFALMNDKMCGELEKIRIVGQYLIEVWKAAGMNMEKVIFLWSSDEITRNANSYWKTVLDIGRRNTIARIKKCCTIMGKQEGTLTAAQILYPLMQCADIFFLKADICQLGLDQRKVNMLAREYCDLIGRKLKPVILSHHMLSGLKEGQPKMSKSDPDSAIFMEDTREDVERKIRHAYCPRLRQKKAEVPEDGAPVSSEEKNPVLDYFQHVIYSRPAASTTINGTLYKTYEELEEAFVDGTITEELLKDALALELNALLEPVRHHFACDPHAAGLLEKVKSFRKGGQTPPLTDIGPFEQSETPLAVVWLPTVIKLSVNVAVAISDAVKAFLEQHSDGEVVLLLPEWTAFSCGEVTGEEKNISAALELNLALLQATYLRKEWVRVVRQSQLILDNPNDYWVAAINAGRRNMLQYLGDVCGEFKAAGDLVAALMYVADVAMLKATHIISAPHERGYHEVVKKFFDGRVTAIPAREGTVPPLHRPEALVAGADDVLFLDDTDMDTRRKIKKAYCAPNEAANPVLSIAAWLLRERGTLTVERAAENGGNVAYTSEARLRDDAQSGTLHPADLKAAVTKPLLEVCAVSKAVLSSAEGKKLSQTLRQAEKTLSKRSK
Briefly: Trypanosoma cruzi tyrosyl tRNA synthetase (TcYRS) _High Tyrosine SOP. Note: in the data most compounds retested in dose-response had high values. The assay is classed as functional. To be noted: 30 µM.

Assay [8] concerns the target T4, Tyrosyl-tRNA synthetase, putative (Trypanosoma cruzi (strain CL Brener)). The assay is described as follows: Trypanosoma cruzi tyrosyl tRNA synthetase (TcYRS) SOP. It is filed as functional. To be noted: 30 µM.
The target of assay [9] is Chromo domain-containing protein 1 (Saccharomyces cerevisiae (strain ATCC 204508 / S288c) (Baker's yeast)) (UniProt P32657). The assay is described as follows: ScCHD-1 Enzyme Inhibition Assay. Note: in the data most compounds retested in dose-response had high values. Conditions: 30 µM. The assay is classed as functional.
Sequence of Chromo domain-containing protein 1 (Saccharomyces cerevisiae (strain ATCC 204508 / S288c) (Baker's yeast)) (P32657 whole entry, the tested form may be a part): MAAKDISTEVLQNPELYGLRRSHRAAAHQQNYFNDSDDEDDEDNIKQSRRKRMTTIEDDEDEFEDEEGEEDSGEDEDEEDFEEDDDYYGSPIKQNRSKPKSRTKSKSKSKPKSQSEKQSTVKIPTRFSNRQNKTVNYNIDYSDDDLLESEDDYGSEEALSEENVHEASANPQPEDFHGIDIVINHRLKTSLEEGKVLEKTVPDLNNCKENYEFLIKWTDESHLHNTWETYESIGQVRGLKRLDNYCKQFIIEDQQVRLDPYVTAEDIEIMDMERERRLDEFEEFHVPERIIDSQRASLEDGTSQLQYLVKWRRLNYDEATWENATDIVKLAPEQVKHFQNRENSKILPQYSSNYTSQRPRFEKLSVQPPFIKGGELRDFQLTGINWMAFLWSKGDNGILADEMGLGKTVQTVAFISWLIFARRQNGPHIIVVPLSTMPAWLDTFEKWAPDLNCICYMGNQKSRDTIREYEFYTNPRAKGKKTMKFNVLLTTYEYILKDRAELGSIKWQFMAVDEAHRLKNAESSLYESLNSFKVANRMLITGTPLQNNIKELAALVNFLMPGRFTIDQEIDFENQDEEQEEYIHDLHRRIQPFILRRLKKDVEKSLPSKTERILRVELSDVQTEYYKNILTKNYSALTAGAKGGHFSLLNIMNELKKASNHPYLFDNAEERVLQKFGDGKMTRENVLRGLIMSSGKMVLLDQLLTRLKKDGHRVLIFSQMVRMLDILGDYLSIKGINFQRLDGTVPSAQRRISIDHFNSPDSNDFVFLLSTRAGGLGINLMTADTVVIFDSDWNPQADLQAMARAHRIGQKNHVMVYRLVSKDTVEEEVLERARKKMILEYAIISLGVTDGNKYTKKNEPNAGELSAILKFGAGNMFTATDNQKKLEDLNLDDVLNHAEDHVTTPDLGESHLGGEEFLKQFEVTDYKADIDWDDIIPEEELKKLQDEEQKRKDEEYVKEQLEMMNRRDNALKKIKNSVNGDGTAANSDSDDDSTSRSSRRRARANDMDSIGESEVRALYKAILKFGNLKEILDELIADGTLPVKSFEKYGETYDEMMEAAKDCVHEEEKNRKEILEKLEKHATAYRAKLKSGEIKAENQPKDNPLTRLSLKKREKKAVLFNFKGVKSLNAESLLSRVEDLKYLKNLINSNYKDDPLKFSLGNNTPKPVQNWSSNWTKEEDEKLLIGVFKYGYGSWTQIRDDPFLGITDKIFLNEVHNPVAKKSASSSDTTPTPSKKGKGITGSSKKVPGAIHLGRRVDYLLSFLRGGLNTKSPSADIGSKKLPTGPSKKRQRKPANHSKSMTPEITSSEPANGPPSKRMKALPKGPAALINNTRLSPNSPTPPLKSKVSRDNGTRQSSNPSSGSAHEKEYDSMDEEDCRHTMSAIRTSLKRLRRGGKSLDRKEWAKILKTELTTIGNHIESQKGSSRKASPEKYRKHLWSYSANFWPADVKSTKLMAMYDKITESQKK

Sequence of Protein translocase subunit SecA (Escherichia coli (strain K12)) (P10408 whole entry): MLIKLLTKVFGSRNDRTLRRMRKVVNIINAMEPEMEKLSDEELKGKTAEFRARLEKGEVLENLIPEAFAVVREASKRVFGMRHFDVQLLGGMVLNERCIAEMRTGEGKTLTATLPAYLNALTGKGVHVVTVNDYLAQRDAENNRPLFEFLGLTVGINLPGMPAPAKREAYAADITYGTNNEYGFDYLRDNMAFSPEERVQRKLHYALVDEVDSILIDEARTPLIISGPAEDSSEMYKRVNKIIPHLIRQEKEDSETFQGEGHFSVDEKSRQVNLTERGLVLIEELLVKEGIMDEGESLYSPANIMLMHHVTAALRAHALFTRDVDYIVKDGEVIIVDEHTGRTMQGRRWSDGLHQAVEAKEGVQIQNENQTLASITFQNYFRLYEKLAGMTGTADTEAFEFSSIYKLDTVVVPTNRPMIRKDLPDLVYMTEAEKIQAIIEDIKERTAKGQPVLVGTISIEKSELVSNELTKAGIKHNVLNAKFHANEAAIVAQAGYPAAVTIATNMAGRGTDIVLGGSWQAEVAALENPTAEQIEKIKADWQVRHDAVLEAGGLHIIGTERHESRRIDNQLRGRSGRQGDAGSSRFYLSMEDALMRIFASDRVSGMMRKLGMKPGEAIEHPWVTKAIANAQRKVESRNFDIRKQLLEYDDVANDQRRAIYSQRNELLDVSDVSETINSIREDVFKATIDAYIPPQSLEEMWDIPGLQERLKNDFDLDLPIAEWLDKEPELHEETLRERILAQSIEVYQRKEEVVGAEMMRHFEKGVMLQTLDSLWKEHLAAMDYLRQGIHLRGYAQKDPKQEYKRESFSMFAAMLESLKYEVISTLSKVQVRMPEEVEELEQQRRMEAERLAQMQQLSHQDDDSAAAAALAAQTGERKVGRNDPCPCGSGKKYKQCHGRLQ

As for `COc1ccc(C2Nc3ccccc3C3=NCCCN32)cc1OC` (stereo unspecified), the Percent Effect was -5.46% in assay [1]; -2.67% in [2]; 8.31% in [3]; -1.83% in [4]; -0.787% in the assay on Trypanosoma cruzi; -1.63% in assay [5]. Also, the Percent Effect was -2.91% in assay [6]; 11.5% in the assay filed under Homo sapiens; 0% in assay [7]; 1.28% in assay [8]; -8.33% in assay [9].

`CC(=O)N1CCN(C)CC(COCc2ccccc2)C1` (stereo unspecified): the Percent Effect was -5.71% in assay [1]; 12.2% in assay [2]; 7.92% in assay [3]; 3.51% in assay [4]; 4.54% with Trypanosoma cruzi; -2.09% in assay [5]. The Percent Effect was -1.09% in [6]; 6.97% in the assay filed under Homo sapiens; 4.3% in [7]; 6.49% in assay [8]; -11.4% in assay [9].

With `Cc1nc(C2CCCN2Cc2nnc(C3CC3)o2)no1` (stereo unspecified), the Percent Effect in assay [1] was -2%; in assay [2], 2.7%; in [3], 4.19%; in assay [4] it was 3.15%; in the assay on Trypanosoma cruzi, -1.21%; in [5], -0.554%. In addition, the Percent Effect was 17.2% in assay [6]; 16.6% in the assay listed under Homo sapiens; 9.9% in assay [7]; 18.3% in assay [8]; -3.91% in assay [9].

`CCOc1ccccc1C(=O)NS(=O)(=O)c1ccc2c(c1)OCCCO2`: the Percent Effect in assay [1] is -5.62%; in assay [2], 5.26%; in [3] it was -3.19%; in assay [4], 0.997%; in the assay on Trypanosoma cruzi, 3.08%; in assay [5], -3.24%. Moreover, the Percent Effect in assay [6] is 8.04%; in the assay listed under Homo sapiens, 7.05%; in assay [7], -29.1%; in [8], -21%; in [9], -8.5%.

For the compound `COCCNc1ccc(CNC(=O)Nc2cn[nH]c2)cc1`, the Percent Effect is -0.0653% in assay [1]; 20.2% in [2]; -7.85% in assay [3]; 0.901% in [4]; -10.5% in the assay on Trypanosoma cruzi; 3.42% in [5]. Besides, the Percent Effect was 1.06% in assay [6]; 20.9% in the assay listed under Homo sapiens; 3.45% in assay [7]; 11.4% in [8]; -5.01% in assay [9].

As to `Cc1cncc(C(=O)N2CCCCC2c2nc(C)cs2)c1` (stereo unspecified), the Percent Effect was -4.34% in assay [1]; -36.4% in assay [2]; -2.13% in assay [3]; 4.39% in [4]; 8.99% with Trypanosoma cruzi; 3.92% in assay [5]. Also, the Percent Effect in assay [6] was 9.29%; in the assay listed under Homo sapiens, 16.2%; in [7], 9.71%; in assay [8], 21.9%; in assay [9], -10.7%.

On to `Cc1cccc(N2CCN(CCNC(=O)C(C)n3cncn3)CC2)c1` (stereo unspecified), for which the Percent Effect is -4.94% in assay [1]; 28.9% in [2]; -8.42% in assay [3]; -3.17% in assay [4]; 3.83% with Trypanosoma cruzi; -3.96% in assay [5]. Besides, the Percent Effect is 15% in assay [6]; 9.51% in the assay listed under Homo sapiens; 7.39% in [7]; 23.5% in assay [8]; -10.7% in assay [9].

Consider `Cc1cc(C)cc(NC(=O)CN2CCCC(n3cncn3)C2)c1` (stereo unspecified), for which the Percent Effect is -3.62% in [1]; 8.11% in assay [2]; 1.86% in assay [3]; 6.56% in assay [4]; 8.08% in the assay on Trypanosoma cruzi; -1.66% in assay [5]. In addition, the Percent Effect in assay [6] was 1.44%; in the assay listed under Homo sapiens, 3.59%; in assay [7], 2.97%; in [8], 15.8%; in [9] it was -2.91%.

For the compound `CC(=O)c1cn(CCC(=O)N[C@H](C(=O)O)C(C)C)c2ccccc12`, the Percent Effect in [1] was -1.16%; in assay [2], 12%; in assay [3] it was 3.61%; in assay [4], -0.198%; with Trypanosoma cruzi it was -2.95%; in assay [5], -9.68%. Moreover, the Percent Effect in assay [6] was 11.7%; in the assay listed under Homo sapiens, 8.13%; in assay [7], 7.41%; in assay [8], 15.4%; in [9], -3.85%.

Turning to `CC(C)c1nnc2ccc(N3CCC(C(N)=O)CC3)nn12`, the Percent Effect in [1] is -7.89%; in assay [2], 1.33%; in assay [3] it was 11.2%; in assay [4] it was 0.782%; with Trypanosoma cruzi, -4.52%; in assay [5], -8.63%. Moreover, the Percent Effect was 3.14% in assay [6]; -2.58% in the assay listed under Homo sapiens; -1.06% in [7]; 0% in [8]; -7.68% in assay [9].

Regarding `COCCOc1ccccc1C(=O)N1CCCCC1c1nccs1` (stereo unspecified), the Percent Effect in assay [1] is -5.08%; in assay [2] it was 5.41%; in assay [3], -31.5%; in assay [4] it was 16.3%; with Trypanosoma cruzi it was 7.45%; in assay [5] it was -2.81%. Also, the Percent Effect is 2.52% in assay [6]; -0.874% in the assay filed under Homo sapiens; 4.43% in [7]; 11.1% in assay [8]; -14.3% in assay [9].

The record behind these values is ChEMBL document CHEMBL3988442, “University of Dundee, Small-Polar-MMV Screening Library” (2021).
